HT1080-NT tox – qHTS for induction of synthetic lethality in tumor cells producing 2HG: qHTS for the HT-1080-NT fibrosarcoma cell line. HT-1080-NT fibrosarcoma viability, CellTiter-Glo ATP luminescence, 48 h. Potency, µM (doses to about 46.1 µM), without a hit: top-dose activity, negative = less viability, actives largely listed as cytotoxic. actives 1.6% (n = 360,000). AID 686970, 2013;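 note: NT is the 2HG producing partner of a matched IDH1 knockdown line; potency is the fitted concentration of half-maximal effect; 0% = DMSO-treated cells and -100% = media-only wells without cells; nearly all actives have a fitted effect of over 55% in size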
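750 cells/well, RPMI + 5% FBS; 2 h settle, compound pin-transfer, 48 h at 37 degrees C. CellTiter-Glo 10 min RT, luminescence. Normalized to DMSO and media-only wells.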
DT40 TDP1 CPT – qHTS for Inhibitors of human tyrosyl-DNA phosphodiesterase 1 (TDP1): qHTS in cells in presence of CPT; chicken DT40 Tdp1-/-;hTDP1 cells + 20 nM CPT, ATP luminescence, 48 h; Potency, µM (series often up to 46.2 µM), for inactives: at the highest dose activity change, negative = growth inhibition, actives largely listed as inhibitors; actives 12% (n = 420,000); note: potency is the fitted concentration of half-maximal effect; nearly all actives have a fitted effect of over 55% in size
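Chicken DT40 Tdp1-/- cells complemented with human TDP1, 400 cells/well, exposed to compounds plus 20 nM camptothecin for at least 48 h at 37 C; viability read as ATP content by CellTiter-Glo luminescence.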
IL1B secr inh – qHTS for Inhibitors of Inflammasome Signaling: IL-1-beta AlphaLISA Primary Screen. THP-1 LPS/ATP IL-1B secretion, AlphaLISA, 16 h; stronger effect = lower value. activity change, % at 57.5 µM. actives 4.7% (n = 360,000). AID 743279, 2014; in the data active = activity change below about -50%; inconclusive = mostly about -30% to -49%
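THP-1 cells pretreated 1 hr with compounds (up to 57.5 uM final), then stimulated with LPS (250 ng/mL final) plus ATP (1.25 mM final); secreted IL-1B measured by AlphaLISA after 16 hr, decreased signal indicating inhibition.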
HT1080 IDH1KD tx – qHTS for induction of synthetic lethality in tumor cells producing 2HG: qHTS for the HT-1080-IDH1KD cell line. AID 686971, 2013. Potency, µM (titrated, usually from 46.1 µM), inactives show at the highest dose activity, negative = toxicity, usual class: cytotoxic. actives 2% (n = 360,000). HT-1080 IDH1 knockdown viability, ATP luminescence, 48 h;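 note: potency is the fitted concentration of half-maximal effect; 0% = DMSO wells and -100% = cell-free medium wells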
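Luminescent ATP read-out (CellTiter-Glo, 10 min at room temperature) after 48 h compound exposure at 37 °C gave viability of IDH1-knockdown HT-1080 cells. Activity was normalised to DMSO and cell-free wells, then fitted as concentration-response curves.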
TDP1 cell noCPT – qHTS for Inhibitors of human tyrosyl-DNA phosphodiesterase 1 (TDP1): qHTS in cells in absence of CPT; DT40 Tdp1-/- hTDP1 cells, no CPT, ATP luminescence, 48 h; Potency, µM (series often up to 46.2 µM), for inactives: top-dose activity change, negative = growth inhibition, hits mostly inhibitors; actives 15% (n = 420,000); note: potency is the fitted concentration of half-maximal effect; nearly all actives have a fitted effect of over 55% in size
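Stably hTDP1-transfected Tdp1-null chicken DT40 cells were treated with library compounds minus camptothecin and grown for at least 48 hr at 37 °C, after which cellular ATP was quantified by luminescence.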
* hit, by the source's call; i = inactive; ? = inconclusive; / = not tested or not shown; [ ] = dose if it differs, or a comment. Rows were chosen to be rich in hits. Some 19% of all compounds tested hit in one or more screens of this group. Unless noted, calls come from the whole dose curve; as a rule, active = well fitted curve in the direction sought with a large enough effect; inconclusive = small, poorly fitted or top-dose-only effect, or another doubt; inactive = no such curve, though single readings can be large; an effect the other way counts as inactive or inconclusive. Unless noted, % is set by controls: 0 for no effect and ±100 for the full control effect.

SMILES | HT1080-NT tox | DT40 TDP1 CPT | IL1B secr inh | HT1080 IDH1KD tx | TDP1 cell noCPT
Cc1ccc(-c2csc3nc4cc(C(N)=O)ccc4c(=O)n23)cc1 | ? | -20% | -18 | -2% | -23%
CCCn1c(SCC(=O)Nc2cccc(S(=O)(=O)N(C)C)c2)nc2ccccc2c1=O | ? | ? | -27 | ? | ?
COc1cccc(Nc2nc(-c3sc(N)nc3C)cs2)c1 | -5% | 23µM* | 0 | 24% | ?
CCc1ccc(Nc2nnc(SCn3nnc4ccccc4c3=O)s2)cc1 | 0% | ? | -4 | -6% | ?
Cc1nnc(NC(=O)c2nc(S(=O)(=O)Cc3ccccc3C)ncc2Cl)s1 | 18µM* | 15µM* | -94* | ? | 12µM*
CCn1c(=N)n(CC(=O)c2cccc([N+](=O)[O-])c2)c2ccccc21 | 4% | ? | -27 | 1% | 21µM*
Cc1cccc(-n2ncc3c(NC(C)C)ncnc32)c1 | -6% | ? | -23 | -1% | ?
COc1cc(/C=C/C(=O)OCC(=O)NCCc2ccccc2)cc(OC)c1OC | -4% | 1% | 17 | -4% | -4%
COC(=O)c1cc(=O)n(CCc2ccc(OC)c(OC)c2)c(=Nc2ccc(F)c(Cl)c2)s1 | 16µM* | ? | -104* | ? | ?
C[C@@H](O)[C@H]1C(=O)N2C(C(=O)O)=C([C@H]3CCCO3)S[C@H]12 | / | 11% | / | / | 4%
Oc1ccccc1Cc1c(O)ccc2ccccc12 | -10% | -23% | 38 | -1% | -28%
Clc1ccc(-c2nc3ccc(Br)cn3c2Cc2ccsc2)cc1 | -17% | 16µM* | 44 | ? | 16µM*
COc1ccc(CN(Cc2cccnc2)C(=S)NCCc2ccccc2)cc1OC | -8% | -9% | -12 | 1% | 6%
COc1ccc(CNC(=O)COc2cc3c(c4oc(=O)cc(C)c24)CCC(C)(C)O3)cc1OC | 2% | 21µM* | ? | 1% | 23µM*
COc1ccc(-c2nn(-c3ccccc3)cc2/C=C/C(=O)O)cc1[N+](=O)[O-] | -13% | ? | 10 | 18µM* | 23µM*
CCN(C(=O)c1cnc(NC(C)C)cc1C(F)(F)F)c1ccc(Cl)cc1Cl | ? | 8.2µM* | -19 | ? | 16µM*
O=C(CN1CCN(S(=O)(=O)c2ccc3ccccc3c2)CC1)Nc1ccc2c(c1)CCC2 | 1% | 23µM* | 3 | 10% | ?
CCc1cccc(C)c1NC(=O)CSc1nnc(N)s1 | / | -3% | / | / | -6%
NC(CCCCCP(=O)(c1ccccc1)c1ccccc1)C(=O)O (configuration not stated) | -1% | -1% | 21 | 6% | -2%
COC(=O)CCn1[nH]c(=O)c2ccccc2c1=O | 9% | 19% | -13 | 29% | -11%
CCOC(=O)[C@]12CCCC=C1N(CCC1=CCCCC1)C(=O)[C@H](CC(=O)NCC13CC4CC(CC(C4)C1)C3)C2 | ? | ? | 1 | ? | ?
Cc1cc(Nc2nc3ccccc3c3nnc(C)n23)ccc1Br | / | ? | / | / | 18µM*
COc1cccc(S(=O)(=O)Nc2ccc3c(c2)[C@H]2C[C@H](CC(=O)N[C@@H](C)c4ccccc4)O[C@H](CO)[C@H]2O3)c1 | -10% | ? | -15 | -1% | 15µM*
COCCCNc1cc(C)nc2ccccc12 | 0% | -4% | 19 | -11% | 9%
Cc1ccccc1C(=O)N1CCN(c2ccc(NC(=O)c3cccc(OC(C)C)c3)cc2)CC1 | 0% | 3.7µM* | -1 | 11% | 3.3µM*
SMILES | HT1080-NT tox | DT40 TDP1 CPT | IL1B secr inh | HT1080 IDH1KD tx | TDP1 cell noCPT
CCOc1ccc2nc(NC(=O)c3cc(=O)c4cc(C)cc(C)c4o3)sc2c1 | / | 4% | / | / | -3%
Cc1ccc(S(=O)(=O)CC(=O)Nc2nc3c(C)cccc3s2)cc1 | / | 1% | / | / | 1%
O=C(COC(=O)CN1C(=O)c2ccccc2C1=O)Nc1ccccc1C(F)(F)F | 0% | -14% | 28 | 1% | -14%
CC(=O)c1ccc(NC(=O)C2CCC(CNS(=O)(=O)c3ccc(Br)s3)CC2)cc1 (configuration not stated) | / | 11% | / | / | -14%
O=C1NC[C@H](CCCCN2CCN(CCC3CCCCC3)C(=O)C2=O)N(CCc2ccccc2)C1=O | 19% | -16% | 20 | ? | -18%
Cc1ccc(Nc2c(-c3ccc(N4CCOCC4)cc3)nc3c(C)cccn23)cc1 | / | 16µM* | / | / | 15µM*
COc1ccc(N(CC(=O)Nc2ccccc2OC)S(=O)(=O)c2ccccc2)cc1Cl | -3% | 13µM* | -12 | -20% | ?
C=CC[n+]1c(C)csc1Nc1ccc(C)cc1 | 15% | -1% | -2 | 10% | ?
N#Cc1c(C(F)(F)F)cc(Cc2ccccc2)nc1SCC(=O)NCC(=O)O | 15% | 12% | 1 | 21% | -12%
O=Cc1[nH]c2ccccc2c1N(C(=O)CCl)c1ccccc1 | 16µM* | 10µM* | / | 23µM* | 15µM*
COc1cc(OC)cc(-c2c(-c3cccs3)c3cc(-c4ccc5c(c4)OCCO5)ccc3n2C)c1 | 1% | ? | -5 | 5% | 15µM*
COc1ccc(-c2cc(=O)oc3cc(O)ccc23)cc1 | -25% | ? | 17 | ? | 7.3µM*
Cc1ccc(-c2onc(C)c2C)cc1S(=O)(=O)N1CCOc2ccc(Cl)cc21 | / | ? | / | / | 15µM*
Cc1ccnc(NC(=O)CCC(=O)N(CC(=O)NC2CCCCC2)Cc2cccs2)c1 | 13% | -20% | -1 | 20% | ?
O=c1c2cnn(-c3ccccc3)c2nc(-c2ccco2)n1-c1ccccc1 | -24% | ? | -55* | -20% | 21µM*
C[C@@H]1CN([C@@H](C)CO)C(=O)CCCn2nncc2CO[C@H]1CN(C)Cc1ccc(-c2ccccc2)cc1 | 12% | 0% | 27 | 8% | 16µM*
CN(C(=O)CSc1nc2c(c(=O)[nH]1)CCCC2)c1ccccc1 | / | 9.2µM* | / | / | -28%
Cn1c(N)c(C(=O)COC(=O)[C@H](Cc2ccccc2)N2C(=O)c3ccccc3C2=O)c(=O)n(C)c1=O | -1% | -24% | -16 | 1% | -30%
O=C(CCNS(=O)(=O)c1ccccc1)OCc1ccc([N+](=O)[O-])cc1 | -2% | -19% | -3 | 0% | 4%
